Experimental data as given in PubChem BioAssay.
Several values for one entry are separate records, joined by “and”; a condition that tells them apart may be missing. Equal entries are not always repeated. Activity calls are given as the source filed them.

Experiments:
[1] = target: Albumin (Bos taurus) (UniProt P02769); assay: compounds binding labelled BSA control protein – biochemical, small-molecule microarray, Alexa647 label, 635/667 nm fluorescence, artefact control for SMM control protein annotation, profiling panel (AID 1118); conditions: BSA-A647 binding, fluorescence 635 nm, higher = more signal;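 also: score merges 667 nm emission intensity and signal-to-noise per printed compound spot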
[2] = probe aXIP binding to arrayed compounds – biochemical, NeuroSMM set, 635/667 nm fluorescence, primary screen (AID 1119); conditions: small-molecule microarray; higher = more signal, called active from +8 up or from −8 down unless noted;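 also: probe is the protein aXip251-270 applied at 1 µg/mL to compound-printed slides; binding of probe to printed compounds measured as 667 nm fluorescence plus signal to noise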
[3] = probe aNOTCH3 binding on compound microarray – biochemical, small-molecule microarray, 635/667 nm fluorescence, primary screen (AID 1120); conditions: higher = more signal; small-molecule microarray, probe aNOTCH3, fluorescence unless noted;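 also: probe is a biotin-tagged antibody raised against NOTCH3 rather than NOTCH3 protein; score merges spot fluorescence near 667 nm with spot signal to noise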
[4] = probe aNOTCH2 binding on compound microarray – biochemical, small-molecule microarray, 635/667 nm fluorescence, primary screen (AID 1121); conditions: higher = more signal; small-molecule microarray, probe aNOTCH2, fluorescence unless noted;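 also: score merges feature fluorescence read at 667 nm with its signal to noise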
[5] = target: Carbonic anhydrase 2 (Homo sapiens) (UniProt P00918); assay: compounds binding carbonic anhydrase 2 – biochemical, small-molecule microarray, Alexa647-labelled CAII, profiling panel (AID 1122); conditions: CAII-A647 binding fluorescence, higher = more signal
[6] = COS7 lysate on small-molecule microarray, probe aHis, 635 nm (AID 1123); conditions: higher = more signal; small-molecule microarray, COS7 cell lysate, probe aHis, fluorescence unless noted;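 also: z-score combines 667nm fluorescence intensity with signal-to-noise per printed compound spot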
[7] = probe aLAP1 signal on lysate-treated microarray – cell lysate, small-molecule microarray, COS7 lysate, primary screen (AID 1124); conditions: higher = more signal; small-molecule microarray, COS7 cell lysate, probe aLAP1, fluorescence unless noted;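 also: lysate comes from COS7 cells expressing LAP1 and is applied at 0.3 µg/mL; score merges spot fluorescence near 667 nm with signal-to-noise over triplicate slides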
[8] = tested on: Sam68 (KHDRBS1); assay: compounds binding KHDRBS1 protein – biochemical, small-molecule microarray, 635 nm fluorescence, primary screen (AID 1125); conditions: higher = more signal;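 also: score merges 667 nm channel intensity with signal to noise over triplicate slides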
[9] = tested on: Chordin-like protein 2 (CHRDL2); assay: compounds binding chordin-like 2 – biochemical, small-molecule microarray, 635 nm fluorescence, primary screen (AID 1126); conditions: fluorescence 635 nm, higher = more signal;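 also: printed compound slides probed with Chrdl2 protein at 4 µg/mL for 1 h at 4 C; score merges 667 nm emission intensity with signal to noise over three replicate slides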
[10] = target: Concanavalin-A (Canavalia ensiformis) (UniProt P02866); assay: compounds binding concanavalin A lectin – biochemical, small-molecule microarray, Alexa647 label, 635 nm, artefact control for SMM control protein annotation, primary screen (AID 1127); conditions: ConA-A647 binding fluorescence, higher = more signal;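 also: z combines 667 nm emission intensity with signal-to-noise across three replicate slides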
[11] = compounds binding Alexa647 anti-His antibody – biochemical, small-molecule microarray, 635 nm fluorescence, artefact control for SMM control protein annotation, primary screen (AID 1128); conditions: higher = more signal;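 also: score merges feature fluorescence with signal-to-noise for each printed compound spot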
[12] = tested on: Human papillomavirus type 1a E7 protein (residues 1-88); assay: HPV1a E7 small-molecule binders, primary screen, biochemical, small-molecule microarray, residues 1-88, 635 nm (AID 1129); conditions: small-molecule microarray binding, fluorescence 635 nm; higher = more signal
[13] = target: Focal adhesion kinase 1 (Homo sapiens) (UniProt Q05397); assay: PTK2 protein binding on printed compound slides – biochemical, small-molecule microarray, 635/667 nm fluorescence, BSA, DTT, primary screen (AID 1130); conditions: 635 nm fluorescence, higher = more signal;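 also: composite of spot emission at 667 nm and signal to noise over triplicate slides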
[14] = tested on: Fibrinogen (Alexa647-labelled); assay: Alexa647-fibrinogen binding to printed small molecules – biochemical, small-molecule microarray, 635/667 nm fluorescence, artefact control for SMM control-protein annotation, profiling panel (AID 1131); conditions: fibrinogen-A647 binding fluorescence, higher = more signal;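 also: z-score merges 667 nm fluorescence with per-spot signal-to-noise over triplicate slides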
[15] = target: Follistatin (Homo sapiens) (UniProt P19883); assay: FST protein binding to printed compounds – biochemical, small-molecule microarray, 635/667 nm fluorescence, primary screen (AID 1132); conditions: 635 nm fluorescence, higher = more signal
[16] = target: Fibroblast growth factor 2 (Homo sapiens) (UniProt P09038); assay: basic fibroblast growth factor binding to printed compounds – biochemical, small-molecule microarray, 635/667 nm fluorescence, primary screen (AID 1133); conditions: FGF2, fluorescence 635/667, higher = more signal
[17] = JC-1 mitochondrial potential readout, lung cancer cells – cell-based, A549, JC-1 fluorescence, basal, 24 h, 100 nL, profiling panel (AID 1138); conditions: higher = more signal;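 also: A549 lung adenocarcinoma cells under basal conditions with no added stimulus; test concentration not given here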
[18] = tested on: Lefty1; assay: Lefty1 protein binding to printed compounds – biochemical, small-molecule microarray, 635/667 nm fluorescence, primary screen (AID 1139); conditions: fluorescence 635/667, higher = more signal
[19] = tested on: wheat germ agglutinin (Triticum aestivum), Alexa647-labelled; assay: Alexa647-WGA lectin binding to printed small molecules – biochemical, small-molecule microarray, 635/667 nm fluorescence, artefact control for SMM control-protein annotation, profiling panel (AID 1140); conditions: WGA-A647 binding, 635 nm fluorescence, higher = more signal;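 also: score merges 667 nm feature emission with signal to noise over triplicate slides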
[20] = target: Luciferin 4-monooxygenase (Photinus pyralis) (UniProt P08659); assay: inhibition of purified Photinus pyralis luciferase – biochemical, luminescence, purified enzyme, 2006 set, primary screen (AID 1141); conditions: purified firefly luciferase, SteadyGlo luminescence, 30 min; higher = more signal, called active from +8 up or from −8 down unless noted;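 also: cell-free assay with purified firefly luciferase at 100 ng per well in PBS; test concentration not given here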
Chain of Luciferin 4-monooxygenase (Photinus pyralis) (P08659 whole entry, looked up): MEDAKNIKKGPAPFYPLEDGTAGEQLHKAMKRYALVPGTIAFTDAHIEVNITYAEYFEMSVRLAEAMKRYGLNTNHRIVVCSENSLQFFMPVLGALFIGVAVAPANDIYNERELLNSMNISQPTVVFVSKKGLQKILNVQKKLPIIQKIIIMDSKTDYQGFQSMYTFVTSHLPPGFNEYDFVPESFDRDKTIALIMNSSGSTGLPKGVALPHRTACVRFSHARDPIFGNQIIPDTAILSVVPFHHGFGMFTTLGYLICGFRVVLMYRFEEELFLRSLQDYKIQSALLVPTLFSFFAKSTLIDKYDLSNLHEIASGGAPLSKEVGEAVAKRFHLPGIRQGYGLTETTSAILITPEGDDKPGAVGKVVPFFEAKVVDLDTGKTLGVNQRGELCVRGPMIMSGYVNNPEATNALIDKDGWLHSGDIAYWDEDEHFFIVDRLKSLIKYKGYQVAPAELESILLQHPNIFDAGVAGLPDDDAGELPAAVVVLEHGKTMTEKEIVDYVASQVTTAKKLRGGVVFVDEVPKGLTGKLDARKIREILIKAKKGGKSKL

Chain of Follistatin (Homo sapiens) (P19883 whole entry, looked up): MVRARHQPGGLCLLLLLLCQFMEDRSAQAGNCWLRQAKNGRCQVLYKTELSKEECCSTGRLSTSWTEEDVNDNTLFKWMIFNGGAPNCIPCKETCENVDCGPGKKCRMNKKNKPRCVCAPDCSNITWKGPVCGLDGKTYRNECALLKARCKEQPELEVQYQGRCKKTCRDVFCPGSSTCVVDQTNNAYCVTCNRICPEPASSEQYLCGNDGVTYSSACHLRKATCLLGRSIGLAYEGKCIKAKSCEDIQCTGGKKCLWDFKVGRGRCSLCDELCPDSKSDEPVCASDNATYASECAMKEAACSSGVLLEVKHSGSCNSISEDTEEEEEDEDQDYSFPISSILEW
Chain of Albumin (Bos taurus) (P02769 whole entry, looked up): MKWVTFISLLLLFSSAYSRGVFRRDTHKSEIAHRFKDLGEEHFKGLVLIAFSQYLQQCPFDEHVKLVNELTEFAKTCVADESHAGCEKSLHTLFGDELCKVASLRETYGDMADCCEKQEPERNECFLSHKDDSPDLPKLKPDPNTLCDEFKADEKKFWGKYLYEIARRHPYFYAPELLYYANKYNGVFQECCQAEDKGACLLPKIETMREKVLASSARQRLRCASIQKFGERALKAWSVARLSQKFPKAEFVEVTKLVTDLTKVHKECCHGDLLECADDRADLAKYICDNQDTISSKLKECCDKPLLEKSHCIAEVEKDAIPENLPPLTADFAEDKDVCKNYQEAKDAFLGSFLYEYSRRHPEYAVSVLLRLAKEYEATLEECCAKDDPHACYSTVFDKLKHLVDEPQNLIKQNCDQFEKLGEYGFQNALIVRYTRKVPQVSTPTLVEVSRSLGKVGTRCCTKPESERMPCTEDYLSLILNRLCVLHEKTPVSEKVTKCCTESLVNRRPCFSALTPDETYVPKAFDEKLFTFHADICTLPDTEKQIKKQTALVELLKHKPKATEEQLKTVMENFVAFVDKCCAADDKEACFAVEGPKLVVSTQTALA
Chain of Fibroblast growth factor 2 (Homo sapiens) (P09038 whole entry, looked up): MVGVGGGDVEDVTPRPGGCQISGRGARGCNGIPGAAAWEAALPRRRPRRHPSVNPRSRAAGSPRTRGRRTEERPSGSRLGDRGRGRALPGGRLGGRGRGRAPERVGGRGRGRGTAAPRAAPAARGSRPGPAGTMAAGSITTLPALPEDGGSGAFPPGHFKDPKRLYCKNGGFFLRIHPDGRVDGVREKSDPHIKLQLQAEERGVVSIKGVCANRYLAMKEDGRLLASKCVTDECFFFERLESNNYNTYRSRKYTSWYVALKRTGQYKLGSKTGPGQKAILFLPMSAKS
Chain of Focal adhesion kinase 1 (Homo sapiens) (Q05397 whole entry, looked up): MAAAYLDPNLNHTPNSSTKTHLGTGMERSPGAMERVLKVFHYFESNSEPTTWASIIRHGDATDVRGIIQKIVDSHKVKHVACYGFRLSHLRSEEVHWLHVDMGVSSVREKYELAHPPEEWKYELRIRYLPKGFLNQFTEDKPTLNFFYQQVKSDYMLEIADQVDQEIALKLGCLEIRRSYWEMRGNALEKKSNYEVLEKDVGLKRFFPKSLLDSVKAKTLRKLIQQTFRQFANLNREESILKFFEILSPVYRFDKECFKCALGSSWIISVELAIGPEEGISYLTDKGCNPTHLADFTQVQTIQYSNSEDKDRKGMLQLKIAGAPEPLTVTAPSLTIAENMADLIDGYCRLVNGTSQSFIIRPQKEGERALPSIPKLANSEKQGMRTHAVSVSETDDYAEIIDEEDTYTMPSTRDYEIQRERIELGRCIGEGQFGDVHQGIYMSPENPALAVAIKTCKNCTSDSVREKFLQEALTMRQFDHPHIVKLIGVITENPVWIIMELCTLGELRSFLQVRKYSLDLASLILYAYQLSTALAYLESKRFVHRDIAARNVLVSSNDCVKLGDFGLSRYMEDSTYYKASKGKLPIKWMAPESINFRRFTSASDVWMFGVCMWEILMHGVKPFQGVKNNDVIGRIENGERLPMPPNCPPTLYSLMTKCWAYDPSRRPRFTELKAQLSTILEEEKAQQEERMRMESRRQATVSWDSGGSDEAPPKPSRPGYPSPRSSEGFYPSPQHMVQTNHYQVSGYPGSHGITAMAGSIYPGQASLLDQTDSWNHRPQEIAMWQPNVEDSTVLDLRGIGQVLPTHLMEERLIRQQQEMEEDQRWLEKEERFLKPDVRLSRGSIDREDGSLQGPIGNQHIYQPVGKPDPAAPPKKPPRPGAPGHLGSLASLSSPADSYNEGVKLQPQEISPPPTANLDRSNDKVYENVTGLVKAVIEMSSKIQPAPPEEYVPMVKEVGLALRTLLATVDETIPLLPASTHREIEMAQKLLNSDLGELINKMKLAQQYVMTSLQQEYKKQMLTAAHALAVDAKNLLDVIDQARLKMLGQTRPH
Chain of Concanavalin-A (Canavalia ensiformis) (P02866 whole entry, looked up): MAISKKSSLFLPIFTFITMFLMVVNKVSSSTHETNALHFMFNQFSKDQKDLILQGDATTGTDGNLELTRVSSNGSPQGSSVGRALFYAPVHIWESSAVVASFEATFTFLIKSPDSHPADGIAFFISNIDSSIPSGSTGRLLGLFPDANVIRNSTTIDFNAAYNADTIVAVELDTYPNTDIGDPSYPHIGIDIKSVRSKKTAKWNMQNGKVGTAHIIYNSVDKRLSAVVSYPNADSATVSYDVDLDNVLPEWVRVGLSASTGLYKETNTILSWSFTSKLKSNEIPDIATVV

Structure (SMILES) | composite z-score [1] | composite Z-score [2] | composite z-score [3] | composite z-score [4] | composite z-score [5] | composite z-score [6] | composite z-score [7] | composite z-score [8] | composite z-score [9] | composite z-score [10] | composite z-score [11] | composite z-score [12] | composite z-score [13] | composite z-score [14] | composite z-score [15] | composite z-score [16] | z-score [17] | composite z-score [18] | composite z-score [19] | z-score [20]
COC(=O)NCC=Cc1nc(CCC=CC(=O)O[C@H]2CC3CC(=O)O[C@@H](C=CCC(C)C)C[C@@H]4CC[C@H](C)[C@@H](C[C@@H](OC)C[C@H](C2)O3)O4)co1 | -0.27 | 0.0506 (inactive) | -0.095 | -0.14 | -0.303 | -0.263 | 0.411 | -1.03 | -0.647 | -1.63 | -0.106 | -1.42 | -0.422 | -1.2 | -0.822 | -0.43 | 1.88 | -0.422 | -0.777 | -0.0363 (inactive)
C[C@@H]1OC=C2[C@@H](O)[C@H]3O[C@H]3C(=O)[C@]23[C@H]1[C@H]1C2=C([C@@H](O)[C@H]4O[C@H]4C2=O)[C@@H]3O[C@@H]1C | -0.745 | 0.278 (inactive) | -0.063 | -0.147 | -0.355 | -0.934 | -0.266 | -1.86 | 0.584 | -0.66 | -0.317 | -0.556 | -0.171 | -0.559 | 0.0982 | 0.0979 | 0.774 | 0.277 | -0.351 | -0.563 (inactive)
OCc1ccc(C2=CC(C3CC3)N(Cc3sc4ccccc4c3Cl)CC2)cc1 (stereo not given) | -0.0477 | 0.565 (inactive) | -0.0932 | -0.133 | 0.306 | 0.88 | 0.434 | 1.07 | 0.529 | 0.948 | 2.28 | 1.17 | 0.257 | 0.483 | 1.06 | 0.867 | 0.941 | 0.853 | 0.42 | -1.57 (inactive)
CCCc1cc2c(n1CCO)C(C)C1CN(C(=O)c3ccccc3)C(C)(C(=O)OC)C21 (stereo not given) | 0.979 | 0.43 (inactive) | 1.25 | 0.424 | 0.843 | 3.26 | 1.09 | 0.563 | -1.23 | 1.11 | 2.55 | 1.14 | 1.42 | 0.64 | -0.315 | -0.634 | 0.9 | -0.875 | 1.25 | 1.54 (inactive)
CCCc1cc2c(n1Cc1ccco1)C(C)C1CN(C(=O)c3ccccc3)C(C)(C(=O)OC)C21 (stereo not given) | 0.953 | 0.829 (inactive) | 0.247 | 0.374 | 0.744 | 0.747 | 0.859 | 0.878 | 0.515 | 0.851 | 1.7 | 0.806 | 0.307 | 0.717 | 1.13 | -0.0321 | -0.0794 | 0.494 | 1.29 | -7.6 (inactive)
O=P(c1ccccc1)(c1ccccc1)N1CC2(CC2)CC(O)(c2ccccc2)C1 (stereo not given) | 0.498 | 0.284 (inactive) | 0.392 | 0.193 | 0.835 | 3.3 | 1.19 | 0.584 | -0.31 | 0.462 | 1.11 | 0.805 | 1.26 | 0.77 | -0.541 | -0.955 | 0.542 | -1.17 | 0.546 | 2.44 (inactive)
CCCc1cc2c(n1Cc1ccc(C)cc1)C(C)C1CN(C(=O)c3ccccc3)C(C)(C(=O)OC)C21 (stereo not given) | 0.864 | 1.3 (inactive) | 0.773 | 1.03 | 0.803 | 2.02 | 1.45 | 0.52 | -0.809 | 0.453 | 2.14 | 1.06 | 1.29 | 0.889 | 0.66 | 0.578 | 1.14 | -0.544 | 0.833 | -1.17 (inactive)
CC1N(P(=O)(c2ccccc2)c2ccccc2)CC(O)(c2ccccc2)CC12CC2 (stereo not given) | 0.728 and 0.608 | 0.311 (inactive) and 0.617 (inactive) | -0.136 and 0.15 | 0.148 and 0.256 | 0.596 and 0.631 | 3.25 and 2.52 | 0.934 and 0.881 | 0.723 and -0.577 | -0.665 and -0.801 | -0.358 and -0.0278 | 1.12 and 1.33 | 0.773 and 0.537 | 1.39 and 0.264 | -0.817 and 0.653 | -1.07 and -0.0739 | -1.02 and -0.642 | 0.158 and 0.776 | -1.48 and -1.47 | -0.322 and 0.637 | 2.42 (inactive) and 2.44 (inactive)
CCOC(=O)[C@H]1CC=C2C(=O)Oc3ccc(Br)cc3[C@@H]21 | -0.104 | 0.35 (inactive) | -0.245 | -0.0896 | 0.663 | 1.95 | 0.328 | 0.893 | -1.24 | 1.13 | 0.819 | 1.27 | 1.87 | 0.474 | -1.1 | -1.3 | -0.896 | -1.66 | -0.0424 | 0.936 (inactive)
CN1CCc2nc(CO)c(CO)cc2C1 | 0.372 | 0.396 (inactive) | 0.133 | -0.115 | 0.2 | 0.121 | -0.13 | 0.132 | 0.476 | -0.446 | 1.08 | 0.635 | 0.11 | 0.291 | 0.398 | 0.576 | 1.02 | 0.263 | -0.0298 | -0.529 (inactive)
COC(=O)[C@@]1(Cc2ccc(F)cc2)[C@H]2c3cc(C(=O)N(C)C)[nH]c3C[C@H]2CN1C(=O)c1ccccc1 | 0.659 | 0.495 [setting not given] (inactive) | -0.0414 [setting not given] | -0.0763 [setting not given] | 0.777 | 0.694 [setting not given] | 0.18 [setting not given] | 0.361 | -0.268 | 0.419 | 1.8 | 0.733 | 0.745 | 0.817 | -0.252 | -0.0573 | 0.843 | -0.855 | 0.186 | -0.0137 [setting not given] (inactive)
COC(=O)[C@H]1C(=O)c2ccccc2O[C@@](C(=O)OC)(c2ccccc2)[C@@H]1c1ccccc1 | -0.764 | 0.181 (inactive) | -0.27 | -0.125 | -0.466 | -0.583 | -0.129 | -0.988 | -0.0221 | -0.0286 | -0.34 | -1.34 | 0.0173 | -1.75 | -0.245 | -0.105 | -0.778 | -0.0506 | -0.738 | 0.164 (inactive)
COC(=O)[C@H]1[C@@H](O)[C@@]2(O)c3c(OC)cc(OC)cc3O[C@@]2(c2ccc(OC)cc2)[C@@H]1c1ccccc1 | 0.0007 | -0.619 (inactive) | -0.101 | -0.0439 | -0.0268 | 0.309 | 0.413 | 0.34 | 0.671 | 0.37 | 0.287 | 0.741 | 0.153 | 0.323 | 0.53 | 0.4 | 0.862 | 0.614 | 0.0623 | -1.13 (inactive)
C=C(CC1(CNP(=O)(c2ccccc2)c2ccccc2)CC1)c1ccccc1 | 0.44 | -0.0318 (inactive) | 0.179 | 0.0312 | 0.809 | 1.2 | 0.399 | -0.975 | -0.754 | -0.139 | 0.679 | 0.626 | 0.0728 | 0.126 | -0.274 | -0.639 | 1.23 | -0.742 | 0.11 | 2.19 (inactive)
CN1CCC(c2ccc(CO)cc2)=CC1C1CC1 (stereo not given) | -1.02 | -0.557 (inactive) | 0.0357 | -0.192 | -0.0046 | -0.106 | -0.334 | -0.172 | 0.0276 | 0.28 | -0.192 | -0.855 | 0.363 | -0.0825 | 0.231 | 0.0573 | 0.319 | 0.85 | -0.0579 | -0.866 (inactive)
COC(=O)[C@@]1(Cc2ccccc2)[C@H]2c3cc(C(=O)N(C)C)[nH]c3C[C@H]2CN1C(=O)c1ccccc1 | 0.772 | -0.0667 (inactive) | -0.0017 | -0.0193 | 0.896 | -0.0769 | 0.0772 | -1.41 | -0.219 | -0.394 | 0.523 | -1.26 | -0.206 | -0.0736 | -0.426 | -0.387 | 0.825 | -1.29 | -0.09 | 2.27 (inactive)
